The target in test [1] is Casein kinase II (Homo sapiens) (UniProt P67870+P68400+P19784). The settings on record: at 10 µM.
Test [2] has as its target Casein kinase II subunit alpha' (Homo sapiens) (UniProt P19784). The settings on record: at 1 µM.
Test [3] shares this target. The settings on record: at 10 µM.
In test [4] the target is Tyrosine-protein kinase CSK (Homo sapiens) (UniProt P41240). The settings on record: at 10 µM.
Test [5] deals with Calcium/calmodulin-dependent protein kinase type II subunit beta (Homo sapiens) (UniProt Q13554). The settings on record: at 1 µM.
Calcium/calmodulin-dependent protein kinase type II subunit beta (Homo sapiens), sequence (Q13554 whole entry): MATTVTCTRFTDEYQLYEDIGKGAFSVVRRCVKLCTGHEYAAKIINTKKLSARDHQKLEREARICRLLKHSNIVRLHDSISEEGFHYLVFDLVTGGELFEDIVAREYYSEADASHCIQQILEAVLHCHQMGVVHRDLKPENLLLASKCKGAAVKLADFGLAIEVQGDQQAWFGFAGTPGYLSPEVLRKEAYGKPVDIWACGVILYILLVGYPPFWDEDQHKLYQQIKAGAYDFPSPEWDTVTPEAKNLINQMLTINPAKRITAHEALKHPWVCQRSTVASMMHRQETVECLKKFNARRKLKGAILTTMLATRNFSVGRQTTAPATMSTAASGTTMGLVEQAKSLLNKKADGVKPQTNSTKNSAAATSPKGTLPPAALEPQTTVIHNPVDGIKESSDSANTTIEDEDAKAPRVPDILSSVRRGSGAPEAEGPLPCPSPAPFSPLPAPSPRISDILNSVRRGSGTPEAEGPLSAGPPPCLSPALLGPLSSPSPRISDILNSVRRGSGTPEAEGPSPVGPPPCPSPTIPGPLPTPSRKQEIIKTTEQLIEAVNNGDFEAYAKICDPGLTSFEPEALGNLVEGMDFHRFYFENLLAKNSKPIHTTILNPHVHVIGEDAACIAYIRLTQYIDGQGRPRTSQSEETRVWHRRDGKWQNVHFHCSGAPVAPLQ
Test [6] has the same target. The settings on record: at 10 µM.
For test [7], the target named is Calcium/calmodulin-dependent protein kinase type II subunit gamma (Homo sapiens) (UniProt Q13555). The settings on record: at 1 µM.
Calcium/calmodulin-dependent protein kinase type II subunit gamma (Homo sapiens), sequence (Q13555 whole entry): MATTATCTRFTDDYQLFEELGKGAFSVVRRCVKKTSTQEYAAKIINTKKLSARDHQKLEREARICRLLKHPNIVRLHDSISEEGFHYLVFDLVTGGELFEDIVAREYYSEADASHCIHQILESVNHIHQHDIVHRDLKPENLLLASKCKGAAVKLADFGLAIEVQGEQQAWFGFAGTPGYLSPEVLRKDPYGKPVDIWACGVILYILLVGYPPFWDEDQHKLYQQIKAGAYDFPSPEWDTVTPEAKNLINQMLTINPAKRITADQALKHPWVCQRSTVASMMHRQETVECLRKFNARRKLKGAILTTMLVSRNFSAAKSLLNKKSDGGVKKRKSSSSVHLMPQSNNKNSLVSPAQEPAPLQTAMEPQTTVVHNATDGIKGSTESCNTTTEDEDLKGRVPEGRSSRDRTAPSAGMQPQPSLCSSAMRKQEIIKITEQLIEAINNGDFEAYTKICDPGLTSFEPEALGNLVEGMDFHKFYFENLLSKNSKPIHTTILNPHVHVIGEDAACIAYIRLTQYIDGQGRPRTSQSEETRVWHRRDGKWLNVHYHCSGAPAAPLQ
The target is the same in test [8]. The settings on record: at 10 µM.
Test [9] addresses Calcium/calmodulin-dependent protein kinase type II subunit delta (Homo sapiens) (UniProt Q13557). The settings on record: at 1 µM.
The target is the same in test [10]. The settings on record: at 10 µM.
The target of test [11] is T1, Calcium/calmodulin-dependent protein kinase type IV (Homo sapiens) (UniProt Q16566).
T1 sequence (whole entry): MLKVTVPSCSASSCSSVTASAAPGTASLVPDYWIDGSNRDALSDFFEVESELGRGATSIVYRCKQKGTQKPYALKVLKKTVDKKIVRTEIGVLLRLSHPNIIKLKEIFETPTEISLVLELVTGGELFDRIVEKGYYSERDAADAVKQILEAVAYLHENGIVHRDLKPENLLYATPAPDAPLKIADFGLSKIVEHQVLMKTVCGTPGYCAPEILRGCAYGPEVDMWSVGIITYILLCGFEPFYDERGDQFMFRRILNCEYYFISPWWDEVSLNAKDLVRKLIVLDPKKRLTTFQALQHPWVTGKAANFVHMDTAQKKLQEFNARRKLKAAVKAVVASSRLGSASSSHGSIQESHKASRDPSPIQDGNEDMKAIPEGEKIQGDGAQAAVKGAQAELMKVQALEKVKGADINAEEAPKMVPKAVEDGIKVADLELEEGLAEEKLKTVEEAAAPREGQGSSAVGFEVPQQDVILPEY
The settings on record: at 1 µM.

Test [12] addresses T1, Calcium/calmodulin-dependent protein kinase type IV (Homo sapiens). The settings on record: at 10 µM.
Test [13] concerns the target Dual specificity protein kinase CLK2 (Homo sapiens) (UniProt P49760). The settings on record: at 1 µM.
Test [14] shares this target. The settings on record: at 10 µM.
For test [15], the target named is Dual specificity protein kinase CLK3 (Homo sapiens) (UniProt P49761). The settings on record: at 10 µM.
Dual specificity protein kinase CLK3 (Homo sapiens), sequence (P49761 whole entry, looked up): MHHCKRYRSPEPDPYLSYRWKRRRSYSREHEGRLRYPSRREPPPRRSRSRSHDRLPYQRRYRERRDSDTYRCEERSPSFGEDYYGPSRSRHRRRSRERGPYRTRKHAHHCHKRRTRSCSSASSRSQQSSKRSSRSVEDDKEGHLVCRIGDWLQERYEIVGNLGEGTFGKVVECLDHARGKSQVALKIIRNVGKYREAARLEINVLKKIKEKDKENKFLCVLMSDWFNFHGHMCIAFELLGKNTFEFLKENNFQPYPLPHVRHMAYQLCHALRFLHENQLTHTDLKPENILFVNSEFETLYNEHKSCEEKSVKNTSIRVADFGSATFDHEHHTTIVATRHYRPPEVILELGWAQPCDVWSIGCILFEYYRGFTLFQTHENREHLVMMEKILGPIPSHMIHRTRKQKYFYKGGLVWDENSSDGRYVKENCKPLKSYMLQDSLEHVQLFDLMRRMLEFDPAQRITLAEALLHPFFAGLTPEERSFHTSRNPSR
In test [16] the target is Calcium/calmodulin-dependent protein kinase type 1 (Homo sapiens) (UniProt Q14012). The settings on record: at 10 µM.
Calcium/calmodulin-dependent protein kinase type 1 (Homo sapiens), sequence (Q14012 whole entry, looked up): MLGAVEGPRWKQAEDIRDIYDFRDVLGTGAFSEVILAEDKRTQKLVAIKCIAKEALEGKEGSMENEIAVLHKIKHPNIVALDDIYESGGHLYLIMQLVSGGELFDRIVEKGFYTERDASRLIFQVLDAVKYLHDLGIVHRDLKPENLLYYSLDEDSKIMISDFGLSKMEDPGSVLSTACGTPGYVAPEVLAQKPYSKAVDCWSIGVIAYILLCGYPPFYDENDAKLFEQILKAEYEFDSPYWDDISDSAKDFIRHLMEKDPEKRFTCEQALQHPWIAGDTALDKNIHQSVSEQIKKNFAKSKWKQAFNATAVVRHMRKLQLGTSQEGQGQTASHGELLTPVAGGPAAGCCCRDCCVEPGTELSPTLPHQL
Test [17] concerns the target Dual specificity protein kinase CLK3 (Homo sapiens) (UniProt P49761). The settings on record: at 1 µM.
In test [18] the target is Tyrosine-protein kinase CSK (Homo sapiens) (UniProt P41240). The settings on record: at 1 µM.
The target in test [19] is Calcium/calmodulin-dependent protein kinase type 1 (Homo sapiens) (UniProt Q14012). The settings on record: at 1 µM.

Calcium/calmodulin-dependent protein kinase type II subunit delta (Homo sapiens), sequence (Q13557 whole entry): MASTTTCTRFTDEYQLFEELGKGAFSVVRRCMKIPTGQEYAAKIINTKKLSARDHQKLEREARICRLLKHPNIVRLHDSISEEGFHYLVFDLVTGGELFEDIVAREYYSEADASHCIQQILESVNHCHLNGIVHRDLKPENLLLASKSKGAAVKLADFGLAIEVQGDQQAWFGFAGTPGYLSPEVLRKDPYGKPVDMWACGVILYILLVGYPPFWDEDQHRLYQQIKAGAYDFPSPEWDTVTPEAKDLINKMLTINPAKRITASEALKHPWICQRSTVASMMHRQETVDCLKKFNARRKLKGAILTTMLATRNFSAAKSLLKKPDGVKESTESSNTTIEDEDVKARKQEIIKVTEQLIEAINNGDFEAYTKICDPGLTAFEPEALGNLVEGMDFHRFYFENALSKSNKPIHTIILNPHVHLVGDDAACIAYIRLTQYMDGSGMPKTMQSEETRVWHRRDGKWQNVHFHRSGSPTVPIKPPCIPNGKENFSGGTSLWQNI
Casein kinase II subunit alpha' (Homo sapiens), sequence (P19784 whole entry, looked up): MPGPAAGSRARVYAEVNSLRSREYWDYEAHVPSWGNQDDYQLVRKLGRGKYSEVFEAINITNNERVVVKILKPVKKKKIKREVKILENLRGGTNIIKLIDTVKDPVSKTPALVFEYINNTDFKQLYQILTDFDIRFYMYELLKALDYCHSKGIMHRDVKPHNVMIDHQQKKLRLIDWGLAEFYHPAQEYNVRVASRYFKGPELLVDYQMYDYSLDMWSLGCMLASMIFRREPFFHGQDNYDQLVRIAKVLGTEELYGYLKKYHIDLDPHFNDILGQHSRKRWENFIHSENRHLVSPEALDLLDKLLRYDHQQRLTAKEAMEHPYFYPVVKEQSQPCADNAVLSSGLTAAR
Dual specificity protein kinase CLK2 (Homo sapiens), sequence (P49760 whole entry, looked up): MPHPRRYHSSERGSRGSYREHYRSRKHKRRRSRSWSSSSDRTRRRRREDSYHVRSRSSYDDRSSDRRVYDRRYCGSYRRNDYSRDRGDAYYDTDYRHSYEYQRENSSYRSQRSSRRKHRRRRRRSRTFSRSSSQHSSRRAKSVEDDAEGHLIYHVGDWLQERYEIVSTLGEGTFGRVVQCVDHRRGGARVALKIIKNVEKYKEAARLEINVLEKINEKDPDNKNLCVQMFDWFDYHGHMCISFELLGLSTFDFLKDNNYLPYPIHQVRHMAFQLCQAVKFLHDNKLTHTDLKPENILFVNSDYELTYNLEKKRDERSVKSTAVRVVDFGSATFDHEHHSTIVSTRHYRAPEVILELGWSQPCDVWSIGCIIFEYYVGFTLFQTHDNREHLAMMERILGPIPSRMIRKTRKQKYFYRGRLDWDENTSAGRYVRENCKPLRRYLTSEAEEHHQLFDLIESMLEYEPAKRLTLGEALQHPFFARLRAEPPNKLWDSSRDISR
Tyrosine-protein kinase CSK (Homo sapiens), sequence (P41240 2-450 limits assumed): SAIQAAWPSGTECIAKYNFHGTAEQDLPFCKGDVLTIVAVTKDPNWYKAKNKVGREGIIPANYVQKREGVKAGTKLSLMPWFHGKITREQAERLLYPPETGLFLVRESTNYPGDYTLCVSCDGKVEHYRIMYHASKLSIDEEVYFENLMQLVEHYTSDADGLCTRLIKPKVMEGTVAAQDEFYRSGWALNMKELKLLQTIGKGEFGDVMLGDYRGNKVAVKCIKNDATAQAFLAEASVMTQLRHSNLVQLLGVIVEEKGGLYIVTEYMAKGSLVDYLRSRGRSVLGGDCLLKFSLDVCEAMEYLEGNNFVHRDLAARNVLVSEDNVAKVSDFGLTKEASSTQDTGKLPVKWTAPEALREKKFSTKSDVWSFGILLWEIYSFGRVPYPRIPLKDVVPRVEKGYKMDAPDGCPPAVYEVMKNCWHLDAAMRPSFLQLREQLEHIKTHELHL
Casein kinase II (Homo sapiens), sequence (P19784 whole entry, looked up): as the sequence (P19784 whole entry, looked up) above
Casein kinase II (Homo sapiens), sequence (P67870 whole entry, looked up): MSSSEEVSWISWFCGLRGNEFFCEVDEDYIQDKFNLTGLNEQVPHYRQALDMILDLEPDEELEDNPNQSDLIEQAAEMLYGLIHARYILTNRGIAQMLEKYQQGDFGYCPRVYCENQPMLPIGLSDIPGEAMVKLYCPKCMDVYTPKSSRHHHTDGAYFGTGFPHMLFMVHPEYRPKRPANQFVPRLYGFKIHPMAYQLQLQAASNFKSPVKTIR
Casein kinase II (Homo sapiens), sequence (P68400 whole entry, looked up): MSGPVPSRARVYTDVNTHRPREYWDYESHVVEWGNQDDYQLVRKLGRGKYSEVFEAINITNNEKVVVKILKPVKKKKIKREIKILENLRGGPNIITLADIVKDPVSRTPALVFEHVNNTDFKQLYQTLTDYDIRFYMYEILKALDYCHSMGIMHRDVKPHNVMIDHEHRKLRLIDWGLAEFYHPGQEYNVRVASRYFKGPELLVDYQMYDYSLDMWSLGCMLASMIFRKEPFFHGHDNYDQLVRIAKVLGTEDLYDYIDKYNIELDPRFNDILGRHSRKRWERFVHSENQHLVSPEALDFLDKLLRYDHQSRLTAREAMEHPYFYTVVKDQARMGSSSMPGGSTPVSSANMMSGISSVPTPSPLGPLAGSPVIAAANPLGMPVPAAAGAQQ

As to `CC(C)[C@H](CO)Nc1nc(Nc2cc(N)cc(Cl)c2)c2ncn(C(C)C)c2n1`, the residual activity is 93% in [1]; 120% in test [2]; 96% in [3]; 73% in test [4]; 92% in test [5]; 58% in test [6]. Also, the residual activity was determined as 76% in test [7]; 20% in test [8]; 80% in [9]; 24% in test [10]; 96% in [11]; 33% in test [12].

With `COc1ccc(COc2ccc(Cc3cnc(N)nc3N)cc2OC)cc1`, the residual activity is 110% in [2]; 74% in test [3]; 108% in test [13]; 100% in test [14]; 3% in test [15]; 76% in test [16]. Moreover, in [11], the residual activity came out at 130%.

As to `COc1cc2nccc(Oc3ccc(NC(=O)Nc4cc(C)on4)c(Cl)c3)c2cc1OC`, the residual activity in test [14] is 99%; in test [17] it was 80%; in test [15], 4%; in test [18], 72%; in test [4], 35%; in test [19], 105%. Also, the residual activity in test [16] was determined as 41%; in test [5], 97%; in test [6] it was 69%; in test [7], 108%; in [8], 70%; in [9], 102%. Moreover, the results for the residual activity in test [11] and in test [12] were 123% and 54%, respectively.

On to `CCCCc1c(-c2ccc(OC)cc2)[nH]c2nccnc12`, for which the residual activity in [2] is 111%; in test [13], 78%; in [17] it was 85%; in test [15], 73%; in [19], 109%; in [16], 86%. The residual activity in test [5] was 82%; in [6], 84%; in test [7], 64%; in test [8] it was 26%; in test [9] it was 73%; in test [10], 42%. Also, the residual activity in [11] came out at 112%.

`O=C(NC(NC(=S)Nc1ccc(F)c([N+](=O)[O-])c1)C(Cl)(Cl)Cl)C(c1ccccc1)c1ccccc1` (stereo not given): the residual activity in test [1] is 85%; in test [17], 94%; in test [15], 84%; in test [18], 95%; in test [4], 101%; in test [19] it was 99%. The residual activity in test [16] worked out at 91%; in test [5], 91%; in test [6], 72%; in [7], 99%; in test [8] it was 89%; in [9] it was 99%. For the same compound, the residual activity in test [10] stood at 82%.

Take `O=C1Cc2c([nH]c3ccc([N+](=O)[O-])cc23)-c2ccccc2N1`: the residual activity stood at 82% in test [15]; 61% in test [5]; 76% in [6]; 24% in test [7]; 32% in test [9]; 20% in [10].

As for `COc1ccc(-c2cnc3c(-c4ccsc4)cnn3c2)cc1`, the residual activity in [17] is 80%; in test [15], 61%; in test [4], 98%; in test [19], 88%; in test [16] it was 80%; in test [5], 93%. Besides, the residual activity in test [6] turned out to be 89%; in test [7] it was 71%; in test [8] it was 79%; in test [9], 80%; in test [10] it was 87%.

In the case of `O=C(c1cc2cc(O)ccc2[nH]1)c1cc2cc(O)ccc2[nH]1`, the residual activity in [3] was found to be 72%; in test [13], 32%; in test [14], 5%; in test [17] it was 69%; in [15] it was 4%; in test [16], 37%. The residual activity amounted to 53% in test [5]; 14% in test [6]; 30% in test [7]; 2% in test [8]; 23% in test [9]; 4% in test [10]. Also, the residual activity amounted to 114% in [11] and 76% in test [12].

On to `CCN(CC)CCNC(=O)c1c(C)[nH]c(/C=C2\C(=O)Nc3ccc(Cl)cc32)c1C`, for which the residual activity was determined as 47% in test [3]; 9% in test [13]; 1% in test [14]; 77% in test [17]; 4% in test [15]; 51% in test [19]. For the same compound, the residual activity in test [16] was -2%; in test [5], 8%; in test [6], 1%; in [7], 3%; in test [8], 0%; in [9], 3%. In addition, the residual activity in test [10] is 1%.

Regarding `COc1cc2ncnc(Nc3cccc(Cl)c3)c2cc1OC`, the residual activity in test [2] worked out at 128%; in test [3] it was 102%; in test [13], 110%; in test [14], 74%; in test [15] it was 84%; in test [18] it was 111%. The residual activity in test [4] was 80%; in [19] it was 108%; in test [16], 62%; in [6], 60%; in test [7], 45%; in [8], 5%. In addition, the residual activity in [9] was 60%; in test [10], 18%.

With `CN([C@@H](Cc1ccc(OS(=O)(=O)c2cccc3cnccc23)cc1)C(=O)N1CCN(c2ccccc2)CC1)S(=O)(=O)c1cccc2cnccc12`, the results for the residual activity in test [5], in test [6] and in test [9] were 100%, 78% and 99%, respectively.

As for `CCN1/C(=C/C(C)=O)Sc2ccc(OC)cc21`, the residual activity in [13] was 20%; in test [14], 6%; in [17], 77%; in test [15], 40%; in test [6], 70%.

Consider `O=C(Nc1ccc(Cl)cc1)c1ccccc1NCc1ccncc1`, for which the residual activity in [13] is 120%; in test [14], 99%.

As to `N#C/C(=C\c1ccc(O)c(O)c1)C(=O)NCc1ccccc1`, the residual activity turned out to be 129% in test [2]; 100% in [3]; 80% in test [14]; 82% in [17]; 87% in test [16]; 89% in test [6]. For the same compound, the residual activity stood at 121% in test [11] and 84% in test [12].

As to `O=C1Nc2ccccc2/C1=C\c1c(Cl)[nH]c2ccccc12`, the residual activity in test [15] was found to be 76%; in test [4], 99%; in test [16] it was 51%; in test [6], 25%; in [8], 39%; in test [9], 87%. For the same compound, the residual activity in test [10] is 34%.

With `O=S(=O)(NCCNC/C=C/c1ccc(Br)cc1)c1cccc2cnccc12`, the residual activity worked out at 68% in test [14]; 79% in test [17]; 100% in test [18]; 76% in [5]; 29% in [6]; 100% in test [7]. Besides, the residual activity in [8] amounted to 41%; in test [10], 35%.

Regarding `O=C1NC(=O)C(c2c[nH]c3ccccc23)=C1c1c[nH]c2ccccc12`, the residual activity in test [2] was determined as 118%; in test [13], 27%; in test [14], 5%; in test [17], 60%; in [15], 29%; in test [16], 57%. Further, the residual activity was found to be 68% in test [5]; 13% in test [6]; 40% in test [7]; 4% in [8]; 28% in [9]; 4% in [10]. The residual activity in [11] was 100%; in test [12] it was 54%.

Consider `Nc1nccc(-c2c(-c3ccc(F)cc3)ncn2C2CCNCC2)n1`, for which the residual activity in test [3] came out at 60%; in test [13] it was 69%; in test [14], 30%; in test [15], 68%; in [6] it was 55%; in test [8] it was 62%. The residual activity in test [9] amounted to 100%; in [10] it was 56%.

`CC(C)(C)n1nc(Cc2cccc3ccccc23)c2c(N)ncnc21`: the residual activity was 118% in test [2]; 72% in test [3]; 94% in test [13]; 42% in test [14]; 95% in test [17]; 32% in test [15]. The residual activity in test [18] turned out to be 82%; in test [4] it was 20%; in [19] it was 105%; in test [16] it was 88%; in test [5] it was 89%; in test [6], 68%. The residual activity in [7] came out at 106%; in test [8], 78%; in [9] it was 106%; in test [10], 78%; in test [11], 122%; in test [12], 74%.

In general, residual activity refers to the signal under treatment as a percentage of the control signal.

(Values after ChEMBL document CHEMBL2218924, “A broad activity screen in support of a chemogenomic map for kinase signalling research and drug discovery” (Biochem J, 2013).)
